# Where “and” joins values, the source holds several entries; their conditions need not be identical. Equal entries are not always repeated. This is part of a sample that, as a whole, favours compounds with a hit. Of some 83,000 tested, about 20% had one in any assay.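 For each line, cells grew in 96-well plates with the test compound present at a single concentration for 48 hours.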 Calls of active or inactive are those of the source. How the source made its calls: active means growth percent below 10; inactive means the rest.
# Tested on: MDA-MB-468 breast
# Experiment: NCI-60 one-dose screen, 48 h (100 = growth as untreated, 0 = no growth, -100 = all killed)
# Settings: 10 µM unless noted
row,Structure (SMILES),growth
1,CCCCCCCCCCCCCCCCCC1=NCCN1CCOC1=C(Cl)C(=O)c2ccccc2C1=O,-50.1% (active)
2,CS(=O)CCCCCN=C=S (stereo unspecified),-11.3% (active)
3,C/C(=C(\c1ccc(OCCCN(C)C)cc1)c1ccc(OC(=O)Cc2ccccc2)cc1)c1ccc(Cl)cc1,84.1% (inactive)
4,CCCCCN(CCCCC)CCCNc1c2c(nc3ccc(Cl)cc13)CCCC2,8.01% (active)
5,O=C1/C(=C/c2cccc(OCc3ccccc3)c2)Oc2cc(OCCN3CCCCC3)ccc21,80.4% (inactive)
6,CC1=C([Se]CC(OC(=O)[C@@H](CO)NC(=O)OC(C)(C)C)C(=O)NCCCCCC(=O)OCc2ccccc2)C(=O)c2ccccc2C1=O (stereo partly specified),-83.7% (active)
7,N#CC1=C(N)Oc2c(sc3c(Br)cccc23)C1c1ccccn1 (stereo unspecified),25.6% (inactive)
8,CC(C)Oc1ccc2cc(-c3nn(CC4CCNCC4)c4ncnc(N)c34)ccc2c1,84.8% (inactive) and -20% (active)
9,CNC(=O)c1c(NC(=O)c2ccc(F)cc2F)sc2c1CCC(=O)C2,-15.5% (active)
10,Cc1csc(-c2nnc(Nc3ccc(Oc4ncccc4-c4ccnc(N)n4)cc3)c3ccccc23)c1,41.6% (inactive)
11,CCC(=O)NC(O)C(Cl)(Cl)C(C)Cl (stereo unspecified),92.5% (inactive)
12,CC1CN(CCO)CC(C)O1 (stereo unspecified),108% (inactive)
13,COc1cc(/C=C/C(=O)/C=C/c2ccc(-n3ccnc3)cc2)ccc1O,37.8% (inactive)
14,CCOC(=O)c1c(-c2ccc(Cl)cc2)c(C#N)c2c(C#N)c(N)nn2c1N,33.6% (inactive)
15,COC(=O)c1c(C)c2n(c1C)C(=O)C(c1ccccc1)=C2,39.1% (inactive)
16,CCCN1CCN(c2ccc3nc(-c4ccc5nc(-c6ccc(OCC)c(OCC)c6)[nH]c5c4)[nH]c3c2)CC1,-77.2% (active)
17,CN(CCC(=O)c1ccccc1)CCC(=O)c1ccccc1,73.4% (inactive)
18,NC(N)=Nc1nc2ccccc2o1,106% (inactive)

row,Structure (SMILES),growth
1,CCOc1ccccc1C(=O)N1CCN(c2cc(Cl)cc(Cl)c2)CC1,3.92% (active)
2,COc1cc(-c2nc(SCCC(C)C)nc(Nc3ccc(F)cc3)c2C#N)cc(OC)c1OC,96.8% (inactive)
3,CNC(=O)c1ccccc1Nc1nc(Nc2ccc3c(c2OC)CCC[C@H](N2CCN(CCO)CC2)C3)ncc1Cl,-52.8% (active)
4,COc1cc(-c2ccc[nH]2)[nH]c1/C=C1\N=C(C)C(C(=O)NC(C)C)=C1C,44% (inactive)
5,COc1ccc(/C=N/NC(=O)c2ccc(-n3cc(-c4ccccc4)nn3)cc2)cc1OC,101% (inactive)
6,Nc1n[nH]c2cccc(C#Cc3cccc(C(=O)Nc4ccc(CN5CCOCC5)c(C(F)(F)F)c4)c3)c12,66% (inactive)
7,CC(=O)O[C@H]1[C@H](CC#CC#CC[C@@H]2C[C@]3(C)[C@H]4CC=C5[C@H]6[C@@H](C)[C@H](C)CC[C@]6(C(=O)NCCN(CCN)CCN)CC[C@@]5(C)[C@]4(C)CC[C@H]3C(C)(C)[C@H]2OC(C)=O)C[C@]2(C)[C@H]3CC=C4[C@H]5[C@@H](C)[C@H](C)CC[C@]5(C(=O)NCCN(CCN)CCN)CC[C@@]4(C)[C@]3(C)CC[C@H]2C1(C)C,1.36% (active)
8,C=CCn1c(SCC(=O)Nc2ccc(/C(C)=N\O)cc2)nnc1-c1cc(-c2ccccc2)nc2ccccc12,73% (inactive)
9,C=C(C)[C@@H]1CC[C@]2(C(=O)N3CCN(C)CC3)CC[C@]3(C)[C@H](CC[C@@H]4[C@@]5(C)C/C(=C/c6ccco6)C(=O)C(C)(C)[C@@H]5CC[C@]43C)[C@@H]12,64.6% (inactive)
10,C#C[C@]1(O)CC[C@H]2[C@@H]3CC=C4c5sc(Nc6cccc(Cl)n6)nc5CC[C@]4(C)[C@H]3CC[C@@]21C,23.3% (inactive)
11,COc1ccc(Cn2cc3c(c2-c2ccccc2)CCc2cncnc2-3)cc1,32.5% (inactive)
12,CCCCCCCCCCCCCCCCSC(=NCC)NCC,-37.3% (active)
13,COc1ncnc2c1ncn2C/C(Br)=C(\Br)CCl,16.9% (inactive)
14,Cc1ccc(C(=O)NN2C(=O)/C(=C/C=C/c3ccco3)SC2=S)cc1,71% (inactive)
15,Cc1nnc2nc(N)[nH]n2c1=O,108% (inactive)
16,Cc1cccc(Cl)c1NC(=O)c1ccc2nc(NC(=O)NCCN(C)C)sc2c1,30.6% (inactive)
17,N#CC1=C(N)Oc2nc[nH]c(=O)c2C1c1cccs1 (stereo unspecified),99.3% (inactive)
18,CCCCCCCCCCCCCCCCCCSC(=N)N,67.8% (inactive)
